For part of these data: Results with a measured potency or affinity are listed apart.

One experiment relates to Staphylococcus aureus. Kind of experiment: Antibacterial activity against Staphylococcus aureus MRSA ATCC 43300 (CO-ADD:GP_020); MIC in CAMBH media using NBS plates, by Resazurin F(560/590). Conditions: Concentration 20 uM, ASSAY_TEST Inhibition of Bacterial Growth, detection method Resazurin, Fluorescence (ex560/em590), MEDIA CAMHB, plate type 384well, CORNING #3640, time 18 hr. The experiment is classed as functional.

The test system of another experiment is Acinetobacter baumannii. Kind of experiment: Antibacterial activity against Acinetobacter baumannii ATCC 19606 (CO-ADD:GN_034); MIC in CAMBH media using NBS plates, by Resazurin F(560/590). Conditions: Concentration 20 uM, ASSAY_TEST Inhibition of Bacterial Growth, detection method Resazurin, Fluorescence (ex560/em590), MEDIA CAMHB, plate type 384well, CORNING #3640, time 18 hr. In kind it is functional.

A further experiment concerns Escherichia coli. Briefly: Antibacterial activity against Escherichia coli ATCC 25922 (CO-ADD:GN_001); MIC in CAMBH media using NBS plates, by Resazurin F(560/590). The experiment is classed as functional. Conditions: Concentration 20 uM, ASSAY_TEST Inhibition of Bacterial Growth, detection method Resazurin, Fluorescence (ex560/em590), MEDIA CAMHB, plate type 384well, CORNING #3640, time 18 hr.

For a further experiment, the system named is Klebsiella pneumoniae. The following applies: Concentration 20 uM; ASSAY_TEST Inhibition of Bacterial Growth; detection method Absorption (OD600); MEDIA CAMHB; plate type 384well; NBS; CORNING #3640; time 18 hr.
The next experiment deals with Candida albicans. Conditions: 20 µM.
A further experiment has as its system Cryptococcus neoformans. Conditions: Concentration 20 uM; ASSAY_TEST Inhibition of Fungal Growth; detection method Resazurin; Absorption (OD600-OD570); plate type 384well; NBS; CORNING #3640.

The term Inhibition denotes the drop in the measured response relative to a control, in per cent. With `O=Cc1c[nH]c2ncccc12`, the Inhibition was 3.78% with Staphylococcus aureus; -8.67% with Acinetobacter baumannii; 4.47% in the experiment with Escherichia coli; 13.98% in the experiment with Klebsiella pneumoniae; 4.83% in the experiment with Candida albicans; -7.37% in the experiment on Cryptococcus neoformans.

With `CNC1(C(N)=O)CCNCC1`, the Inhibition in the experiment with Staphylococcus aureus is 10.6%; in the experiment with Acinetobacter baumannii it was -11.41%; with Escherichia coli, 16.83%; in the experiment on Klebsiella pneumoniae, 15.69%; with Candida albicans, -0.33%; in the experiment with Cryptococcus neoformans, -6.49%.

In the case of `N#CCS(=O)(=O)c1cccc[n+]1[O-]`, the Inhibition in the experiment on Staphylococcus aureus is 7.02%; with Acinetobacter baumannii it was -20.49%; in the experiment on Escherichia coli it was 18.56%; with Klebsiella pneumoniae it was 15.26%; in the experiment with Candida albicans, 4.91%; with Cryptococcus neoformans, -4.09%.

In the case of `Oc1ccc2ccccc2c1/N=N/c1ccc(F)cc1`, the Inhibition is 3.11% in the experiment with Staphylococcus aureus; 4.07% in the experiment on Acinetobacter baumannii; -0.77% in the experiment with Escherichia coli; 13.5% with Klebsiella pneumoniae; -3.66% with Candida albicans; -8.4% with Cryptococcus neoformans.

Consider `N#CNC(=N)c1ccccc1`, for which the Inhibition in the experiment on Staphylococcus aureus was 0.25%; with Acinetobacter baumannii it was 1.21%; in the experiment with Escherichia coli, -14.26%; in the experiment on Klebsiella pneumoniae it was 9.63%; in the experiment on Candida albicans it was 1.62%; in the experiment on Cryptococcus neoformans, 22.72%.

Take `CN(C)c1ccc(/N=N\c2cccc3ccoc23)cc1`: the Inhibition is -15.18% in the experiment on Staphylococcus aureus; -4.75% in the experiment on Acinetobacter baumannii; -16.41% with Escherichia coli; -3.95% with Klebsiella pneumoniae; 3.86% in the experiment with Candida albicans; -4.24% in the experiment with Cryptococcus neoformans.

With `COc1cc(CC(=O)C(=O)O)oc(=O)c1`, the Inhibition is 12.14% in the experiment on Staphylococcus aureus; 6.41% in the experiment with Acinetobacter baumannii; -2.06% in the experiment on Escherichia coli; 12.51% with Klebsiella pneumoniae; 3.8% with Candida albicans; -8.52% in the experiment with Cryptococcus neoformans.

`OC(COc1ccc(Cl)cc1)CN1CCN(c2cccc(Cl)c2)CC1` (stereo not given): the Inhibition in the experiment on Staphylococcus aureus is 15.95%; with Acinetobacter baumannii it was -3.41%; with Escherichia coli it was 10.45%; in the experiment on Klebsiella pneumoniae, 10.9%; in the experiment on Candida albicans it was -0.89%; in the experiment with Cryptococcus neoformans, -14.11%.

With `Clc1ccccc1-c1nc(-c2ccncc2)no1` [PIFEXOLE], the Inhibition in the experiment on Staphylococcus aureus is 2.18%; in the experiment on Acinetobacter baumannii it was -11.63%; with Escherichia coli it was 7%; in the experiment with Klebsiella pneumoniae, 9.18%; in the experiment on Candida albicans it was 12.7%; in the experiment with Cryptococcus neoformans it was -16.63%.

`CCOc1nsc(OCC)n1`: the Inhibition in the experiment on Staphylococcus aureus was 10.98%; in the experiment with Acinetobacter baumannii, -19.84%; in the experiment with Escherichia coli it was 11.82%; in the experiment with Klebsiella pneumoniae, -1.83%; with Candida albicans, 5.3%; in the experiment on Cryptococcus neoformans, -10.38%.

On to `COc1ccc(C(=S)N2CCN(c3ccccc3C)CC2)cc1`, for which the Inhibition with Staphylococcus aureus was 6.05%; in the experiment with Acinetobacter baumannii, -20.13%; in the experiment on Escherichia coli, 15.7%; with Klebsiella pneumoniae, 10.93%; with Candida albicans, 24.1%; with Cryptococcus neoformans it was -16.11%.

Consider `O=C(/C=C/C(=O)N1CCc2ccccc2C1)N1CCc2ccccc2C1`, for which the Inhibition with Staphylococcus aureus is 0.65%; with Acinetobacter baumannii, -9.4%; in the experiment with Escherichia coli it was -3.52%; in the experiment with Klebsiella pneumoniae, 3.56%; in the experiment with Candida albicans, 7.97%; with Cryptococcus neoformans, -10.59%.

`CCCCn1cnc2c(S)nc(N)nc21`: the Inhibition with Staphylococcus aureus was 6.68%; with Acinetobacter baumannii, -8.46%; in the experiment with Escherichia coli it was -1.37%; in the experiment with Klebsiella pneumoniae, 7.23%; in the experiment on Candida albicans, 1.37%; in the experiment on Cryptococcus neoformans, -12.06%.

Regarding `CN1CCN(C2=NCCO2)CC1`, the Inhibition in the experiment on Staphylococcus aureus was 4.85%; in the experiment on Acinetobacter baumannii, -15.45%; with Escherichia coli, 15.25%; in the experiment on Klebsiella pneumoniae, 13.16%; with Candida albicans, 3.03%; in the experiment on Cryptococcus neoformans, 6.31%.

As to `Cc1cccc(N=C(S)Nc2cccc(C)n2)n1`, the Inhibition was 2.02% with Staphylococcus aureus; 12.82% in the experiment on Acinetobacter baumannii; 3.58% with Escherichia coli; 8.62% with Klebsiella pneumoniae; 3.4% with Candida albicans; -9.05% with Cryptococcus neoformans.

As to `OC(C#Cc1ccccc1)(c1ccccc1)c1ccccc1`, the Inhibition with Staphylococcus aureus is 14.7%; in the experiment with Acinetobacter baumannii, 1.28%; in the experiment with Escherichia coli, -2.05%; with Klebsiella pneumoniae it was 4.96%; with Candida albicans it was 3.27%; with Cryptococcus neoformans it was -7.2%.

Turning to `O=C(COc1ccc([N+](=O)[O-])cc1Cl)N1CCOCC1`, the Inhibition in the experiment on Staphylococcus aureus is 2.54%; with Acinetobacter baumannii, 4.52%; in the experiment on Escherichia coli, 6.72%; in the experiment with Klebsiella pneumoniae, 6.01%; with Candida albicans, -1.21%; with Cryptococcus neoformans, -16.6%.

Turning to `N#CCCCCN1CCCC1`, the Inhibition is 4.35% in the experiment with Staphylococcus aureus; -8.73% in the experiment on Acinetobacter baumannii; 3.27% in the experiment with Escherichia coli; 18.95% with Klebsiella pneumoniae; -1.32% in the experiment on Candida albicans; -2.95% with Cryptococcus neoformans.

Consider `CCOC(=O)C(=Cc1ccc(Br)cc1)C(=O)OCC`, for which the Inhibition is 4.77% with Staphylococcus aureus; 8.54% in the experiment with Acinetobacter baumannii; -5.6% in the experiment with Escherichia coli; 28.34% with Klebsiella pneumoniae; 19% with Candida albicans; -1.07% in the experiment with Cryptococcus neoformans.

Regarding `COC(=O)c1ccc(Cn2cnc3c(Cl)ncnc32)cc1`, the Inhibition in the experiment on Staphylococcus aureus is -16.45%; with Acinetobacter baumannii it was 0.57%; with Escherichia coli, -10.62%; in the experiment with Klebsiella pneumoniae, 2.87%; with Candida albicans, -1.99%; with Cryptococcus neoformans it was 15.29%.

For `Clc1ccc(-c2c(C3=NCCCN3)nnn2-c2ccc(Cl)cc2)cc1`, the Inhibition with Staphylococcus aureus was 10.56%; with Acinetobacter baumannii, -3.66%; with Escherichia coli it was 11.37%; in the experiment on Klebsiella pneumoniae, 18%; with Candida albicans it was 1.4%; in the experiment with Cryptococcus neoformans, -5.35%.

Turning to `Nc1ncnc2c1ncn2C1C=C(CO)C(O)C1O` (stereo not given), the Inhibition in the experiment with Staphylococcus aureus is 4.94%; in the experiment with Acinetobacter baumannii, -16.45%; with Escherichia coli it was 9.33%; in the experiment on Klebsiella pneumoniae, 9.87%; in the experiment with Candida albicans, 1.07%; in the experiment on Cryptococcus neoformans, -6.12%.

`CN1N=C(N)c2cn(C3OC(COP(=O)(O)O)C(O)C3O)c3ncnc1c23` (stereo not given): the Inhibition in the experiment on Staphylococcus aureus was 8.75%; with Acinetobacter baumannii, 8.14%; in the experiment with Escherichia coli it was -1.62%; in the experiment on Klebsiella pneumoniae it was 4.46%; in the experiment with Candida albicans it was -1.48%; with Cryptococcus neoformans, -0.7%.

As for `O=C(O)CCc1cccnc1`, the Inhibition is 18.41% in the experiment with Staphylococcus aureus; -3.93% with Acinetobacter baumannii; 16.49% with Escherichia coli; 14.5% in the experiment on Klebsiella pneumoniae; 1.32% in the experiment on Candida albicans; -2.51% with Cryptococcus neoformans.

On to `CN(/N=N/c1[nH]cnc1C(=O)NN)C1CCCCC1`, for which the Inhibition is 8.69% in the experiment on Staphylococcus aureus; 8.54% in the experiment with Acinetobacter baumannii; -4.79% in the experiment on Escherichia coli; 11.56% with Klebsiella pneumoniae; 3.97% in the experiment with Candida albicans; -4.73% with Cryptococcus neoformans.
